The list is not random: actives were taken first. Their share in the collection is about 14%.
LmPK inh = blocks Leishmania mexicana pyruvate kinase activity. 290,000 compounds, 0.37% hits. purified LmPK, Kinase-Glo ATP luminescence, 1 h. Q27686. Potency, µM (highest dose often 57.5 µM), most hits filed as inhibitors
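0.1 nM LmPK, 0.5 mM PEP, 0.1 mM ADP; 50 mM imidazole pH 7.2, 7 mM MgCl2, 50 mM KCl; 1 h RT. Kinase-Glo luminescence readout, normalized to no-enzyme (full inhibition) and uninhibited wells.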
Shiga inhibitor = inhibitors of Shiga toxin in Vero cells; AID 2315; 290,000 compounds, 9.2% hits; Vero cells, Shiga toxin protein synthesis inhibition reporter; inhibition, % at 38.7 µM; in the data active = inhibition mostly above about 28%, no sharp cut-off; inactive = mostly below about 43%
NS1 function inh = inhibitors of influenza NS1 protein function; Potency, µM (titrated, usually from 46.1 µM); 270,000 compounds, 0.4% hits; AID 2326; calls by dose curve; also: actives are rising curves; nearly all actives have a fitted effect of over 50% in size
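OD600 was taken as the measure of yeast growth restored by compound in an NS1-expressing S. cerevisiae strain. Cells had been washed out of glucose medium and diluted 1:100 into galactose -URA medium, pH 6.0.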
Cycloheximide cs = counter-screen hit for Shiga toxin inhibitors, cycloheximide | 300,000 compounds, 12% hits | max response, % | cell reporter, cycloheximide protein synthesis inhibition counterscreen; in the data active = max response mostly above about 13%, no sharp cut-off; inactive = mostly below about 14%; also: read at 38.3 µM for the half of the compounds with a filed dose
FBPA Giardia inh = Giardia lamblia aldolase inhibition; A8B2U2; purified Giardia FBPA; Potency, µM (highest dose often 59.6 µM), most hits filed as inhibitors; 290,000 compounds, 0.71% hits; also: nearly all actives have a fitted effect of over 55% in size
Target sequence (A8B2U2 whole entry, looked up): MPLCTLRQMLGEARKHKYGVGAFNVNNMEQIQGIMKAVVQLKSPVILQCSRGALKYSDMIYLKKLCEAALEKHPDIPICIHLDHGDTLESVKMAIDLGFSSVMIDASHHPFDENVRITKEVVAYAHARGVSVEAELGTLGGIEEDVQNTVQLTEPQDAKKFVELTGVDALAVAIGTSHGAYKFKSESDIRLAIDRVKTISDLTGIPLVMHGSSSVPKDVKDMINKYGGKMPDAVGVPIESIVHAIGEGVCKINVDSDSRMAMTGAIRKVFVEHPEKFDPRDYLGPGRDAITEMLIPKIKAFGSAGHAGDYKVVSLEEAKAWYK
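40 nM FBPA preincubated 10 min at RT with compound (up to 57.5 uM final), then substrate plus GAPDH/TPI/NAD/arsenate coupling and diaphorase/resazurin added. Fluorescence read after 20 min at RT, 525/598 nm.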
Hits are given with their value. Unless noted, calls follow the shape of the dose curve; as a rule, active = well fitted curve in the direction sought with a large enough effect; inconclusive = small, poorly fitted or top-dose-only effect, or another doubt; inactive = no such curve, though single readings can be large; an effect the other way counts as inactive or inconclusive.

Results for O=C(c1ccc2oc(CCc3ccccc3)nc2c1)N1CCC(O)CC1 ?
LmPK inh: inactive; Shiga inhibitor: 74.6; NS1 function inh: inactive; Cycloheximide cs: 51.6; FBPA Giardia inh: inactive

What do the screens show for `O=[N+]([O-])c1cccc(-c2nc(-c3ccccn3)no2)c1`?
LmPK inh: inconclusive; Shiga inhibitor: 71.8; NS1 function inh: inactive; Cycloheximide cs: 45.6; FBPA Giardia inh: inactive

Results for COc1ccc(NC(=O)CCN2C(=O)C3C4CCC(C4)C3C2=O)cc1 (stereo unspecified) ?
LmPK inh: inactive; Shiga inhibitor: inactive; NS1 function inh: inconclusive; Cycloheximide cs: 17.1; FBPA Giardia inh: inactive

Results for O=C(CCN1C(=O)C2C3CCC(C3)C2C1=O)Nc1ccc(Br)cc1 (stereo unspecified) ?
LmPK inh: inactive; Shiga inhibitor: inactive; NS1 function inh: inactive; Cycloheximide cs: 11.8; FBPA Giardia inh: inactive

What do the screens show for `Cc1ccc(NC(=O)CCS(=O)(=O)c2ccc3c(c2)NC(=O)C(C)S3)nc1` (stereo unspecified)?
LmPK inh: inactive; Shiga inhibitor: inactive; NS1 function inh: inactive; Cycloheximide cs: inactive

How did O=C(N/N=C/c1ccncc1)c1cccc(NC(=O)c2ccccc2Cl)c1 do in these assays?
LmPK inh: inactive; Shiga inhibitor: inactive; NS1 function inh: inactive; Cycloheximide cs: inactive; FBPA Giardia inh: inactive

Results for O=C(/C=C/c1ccc(F)cc1)Nc1nc2ccccc2[nH]1 ?
LmPK inh: inactive; Shiga inhibitor: 77.2; NS1 function inh: inactive; Cycloheximide cs: 36.9; FBPA Giardia inh: inactive

Results for O=C(Nc1ccc(Cl)cc1N1CCOCC1)C1CCCO1 (stereo unspecified) ?
LmPK inh: inactive; Shiga inhibitor: inactive; NS1 function inh: inactive; Cycloheximide cs: inactive; FBPA Giardia inh: inactive

What do the screens show for `Cc1ccccc1-c1nc(N2CCNCC2)c2ccccc2n1`?
FBPA Giardia inh: inactive

Results for O=C(NCCc1nc2ccccc2[nH]1)c1ccc(Br)o1 ?
LmPK inh: inactive; Shiga inhibitor: inactive; NS1 function inh: inactive; Cycloheximide cs: inactive; FBPA Giardia inh: inactive

Results for Cc1ccc2c(c1)c1nc3ccccc3nc1n2C ?
LmPK inh: inactive; Shiga inhibitor: inactive; NS1 function inh: inactive; Cycloheximide cs: 19.0; FBPA Giardia inh: inactive

What do the screens show for `O=S(=O)(Cc1ccccc1)Oc1ccccc1`?
LmPK inh: inactive; Shiga inhibitor: inactive; NS1 function inh: inactive; Cycloheximide cs: inactive; FBPA Giardia inh: inactive

Results for CCOC(=O)c1oc2cccc(O)c2c1C ?
LmPK inh: inactive; Shiga inhibitor: 62.9; NS1 function inh: inactive; Cycloheximide cs: 31.7; FBPA Giardia inh: inactive

Results for COc1ccccc1N1CCN(/N=C/c2ccc(Cl)c([N+](=O)[O-])c2)CC1 ?
LmPK inh: inactive; Shiga inhibitor: 43.4; NS1 function inh: inactive; Cycloheximide cs: 54.8; FBPA Giardia inh: inactive

Results for Cc1ccc(C(=O)Nc2nc3ccccc3[nH]2)cc1 ?
LmPK inh: inconclusive; Shiga inhibitor: inactive; NS1 function inh: inactive; Cycloheximide cs: inactive; FBPA Giardia inh: inactive

How did O=C(c1ccc2nc(Cc3cccc(Cl)c3)oc2c1)N1CCC[C@H]1CO do in these assays?
LmPK inh: inactive; Shiga inhibitor: inactive; NS1 function inh: inactive; Cycloheximide cs: inactive

Results for Cc1ccc(N(CC(=O)NC2CCCC2)C(=O)CCC(=O)Nc2nc(C)cs2)cc1 ?
LmPK inh: inactive; Shiga inhibitor: inactive; NS1 function inh: inactive; Cycloheximide cs: inactive

Results for COc1ccc(C2=NN(C(=O)c3ccccc3)C(c3ccc(OC)c(OC)c3)C2)c(OC(C)=O)c1 (stereo unspecified) ?
LmPK inh: inactive; Shiga inhibitor: inactive; NS1 function inh: inactive; Cycloheximide cs: inactive; FBPA Giardia inh: inactive

What do the screens show for `O=C(Nc1nc2ccccc2[nH]1)c1cccc(F)c1`?
LmPK inh: inactive; Shiga inhibitor: 58.0; NS1 function inh: inactive; Cycloheximide cs: 23.9; FBPA Giardia inh: inactive

Results for Oc1[nH]c(N=C2N=c3ccccc3=N2)c2ccccc12 ?
LmPK inh: inactive; Shiga inhibitor: 59.9; NS1 function inh: inactive; Cycloheximide cs: 35.3; FBPA Giardia inh: inactive

What do the screens show for `CCCC[C@H](NC(=O)[C@@H]1CCCN1C(=O)[C@H]1CCCN1C(=O)[C@H](Cc1ccccc1)NC(=O)[C@@H](Cc1c[nH]c2ccccc12)NC(=O)[C@H](C)NC(=O)[C@H](CCCN=C(N)N)NC(=O)OC(C)(C)C)C(N)=O`?
Shiga inhibitor: inactive; Cycloheximide cs: inactive; FBPA Giardia inh: inconclusive

Results for O=C(Nc1nc2ccccc2[nH]1)c1ccc(Br)o1 ?
LmPK inh: inactive; Shiga inhibitor: 83.5; NS1 function inh: inactive; Cycloheximide cs: 47.2; FBPA Giardia inh: inconclusive

Results for O=c1c2ccccc2nc(-c2ccccc2)n1CCCN1CCOCC1 ?
LmPK inh: inactive; Shiga inhibitor: inactive; NS1 function inh: inactive; Cycloheximide cs: inactive; FBPA Giardia inh: inactive

How did Cc1ccc(NC(=O)CCN2C(=O)C3C4CCC(C4)C3C2=O)cc1Cl (stereo unspecified) do in these assays?
LmPK inh: inactive; Shiga inhibitor: inactive; NS1 function inh: inactive; Cycloheximide cs: 25.2; FBPA Giardia inh: inactive

What do the screens show for `O=C(Nc1nc2ccccc2[nH]1)c1ccc(Cl)c(S(=O)(=O)N2CCCC2)c1`?
LmPK inh: inactive; Shiga inhibitor: inactive; NS1 function inh: inactive; Cycloheximide cs: 33.4; FBPA Giardia inh: inactive

What do the screens show for `CCOc1ccc(N(CC(=O)NC2CCCCC2)S(=O)(=O)c2ccccc2)cc1`?
LmPK inh: inactive; Shiga inhibitor: inactive; NS1 function inh: inactive; Cycloheximide cs: inactive; FBPA Giardia inh: inactive

What do the screens show for `COc1cccc(-c2noc(-c3cccnc3)n2)c1`?
LmPK inh: inconclusive; Shiga inhibitor: 68.4; NS1 function inh: inactive; Cycloheximide cs: 33.6; FBPA Giardia inh: inactive

What do the screens show for `NC(=O)[C@@H]1CCCN1C(=O)c1ccc2oc(CCc3ccccc3)nc2c1`?
LmPK inh: inactive; Shiga inhibitor: 40.2; NS1 function inh: inactive; Cycloheximide cs: 43.3

Results for COc1cc2sc(NC(=O)c3ccco3)nc2cc1Cl ?
LmPK inh: inactive; Shiga inhibitor: 101.8; NS1 function inh: inactive; Cycloheximide cs: 45.2; FBPA Giardia inh: inactive

Results for COc1cccc(C(=O)Nc2nc3ccccc3[nH]2)c1 ?
LmPK inh: 14.1µM; Shiga inhibitor: inactive; NS1 function inh: inactive; Cycloheximide cs: 26.9; FBPA Giardia inh: inactive

How did COc1ccccc1N1CCN(/N=C\c2cccnc2)CC1 do in these assays?
LmPK inh: inactive; Shiga inhibitor: inactive; NS1 function inh: inactive; Cycloheximide cs: inactive; FBPA Giardia inh: inconclusive

Results for Cc1ccc(C(=O)N(CC(C)C)c2nc3ccccc3s2)o1 ?
LmPK inh: inactive; Shiga inhibitor: inactive; NS1 function inh: inactive; Cycloheximide cs: inactive; FBPA Giardia inh: inactive

How did CC(=O)c1ccc(-c2cccc(-c3cc(=O)oc4ccc(C(C)(C)C)cc34)c2)cc1 do in these assays?
Shiga inhibitor: inactive; Cycloheximide cs: inactive; FBPA Giardia inh: inactive

What do the screens show for `O=C(N/N=C/c1cc([N+](=O)[O-])ccc1O)C1CC1`?
LmPK inh: inactive; Shiga inhibitor: inactive; NS1 function inh: inactive; Cycloheximide cs: inactive; FBPA Giardia inh: inconclusive

Results for COc1ccc(/C=N/NC(=O)c2cccc(NC(=O)c3ccccc3Cl)c2)cc1OC ?
LmPK inh: inactive; Shiga inhibitor: inactive; Cycloheximide cs: inactive; FBPA Giardia inh: inactive

How did O=[N+]([O-])c1ccc(N/N=C\c2ccccc2OCc2ccccc2)cc1 do in these assays?
LmPK inh: inactive; Shiga inhibitor: inactive; NS1 function inh: inactive; Cycloheximide cs: inactive; FBPA Giardia inh: inactive
